HepG2 tox-1: HepG2 cytotoxicity, counter-screen for TGF-b inhibitors; HepG2 CAGA-GFP viability, ATP luminescence, 18 h; 410,000 compounds, 0.76% hits; AID 588856; Potency, µM (top dose mostly 46.1 µM), actives largely listed as cytotoxic
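HepG2 CAGA-GFP cells (1000/well, DMEM with 1% FBS) received compound, then TGF-beta at 500 pg/mL final, and were incubated 18 hours at 37 degrees C. Viability was read by CellTiter-Glo luminescence. Media-only wells were set as complete cell-killing and DMSO as no toxicity.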
S2 tox: reduces viability in counter-screen for ATXN expression inhibitors | Potency, µM (top dose mostly 56.7 µM), usual class: cytotoxic | AID 651635 | S2 cells (HEK-293 line with an ATXN2-luciferase reporter) viability, CellTiter-Fluor protease fluorescence, 24 h | 400,000 compounds, 0.49% hits; further: nearly all actives have a fitted effect of over 40% in size
TGFb inhibitor: blocks TGF-b signaling | AID 588855 | Potency, µM (highest dose often 46.1 µM), hits mostly inhibitors | 410,000 compounds, 1.2% hits | HepG2 CAGA-GFP TGF-b/SMAD3 reporter, GFP fluorescence, 18 h; TGF-beta stimulated, 500 pg/mL final; further: nearly all actives have a fitted effect of over 65% in size
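GFP signal (ex488/em500-530) from TGF-beta-stimulated HEPG2 CAGA-GFP cells, 500 pg/mL final, 18 h at 37 degrees C in DMEM plus 1% FBS, normalized to unstimulated and DMSO-stimulated controls.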
RORg inh: inhibitors of mouse ROR gamma transcriptional activity; 310,000 compounds, 5.4% hits; Potency, µM (doses to about 53.6 µM), most hits filed as inhibitors; Drosophila S2 Gal4-RORgamma UAS-luciferase reporter, 20 h; AID 2551; further: nearly all actives have a fitted effect of over 60% in size
Target sequence (P51450 whole entry, looked up, the tested form may be a part): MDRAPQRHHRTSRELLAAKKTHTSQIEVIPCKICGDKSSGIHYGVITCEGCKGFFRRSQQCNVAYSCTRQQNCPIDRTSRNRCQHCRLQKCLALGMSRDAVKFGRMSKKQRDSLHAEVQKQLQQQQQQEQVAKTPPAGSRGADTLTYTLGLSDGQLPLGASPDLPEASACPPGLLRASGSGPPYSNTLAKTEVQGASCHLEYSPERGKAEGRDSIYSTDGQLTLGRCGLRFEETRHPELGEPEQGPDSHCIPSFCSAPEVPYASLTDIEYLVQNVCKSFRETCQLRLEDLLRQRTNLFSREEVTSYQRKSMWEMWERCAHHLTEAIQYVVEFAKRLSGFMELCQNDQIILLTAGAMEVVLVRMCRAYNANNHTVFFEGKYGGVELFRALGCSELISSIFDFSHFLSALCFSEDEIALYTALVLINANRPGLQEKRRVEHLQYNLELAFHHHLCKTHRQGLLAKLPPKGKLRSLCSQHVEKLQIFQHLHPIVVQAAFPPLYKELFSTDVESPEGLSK
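Stably transfected Drosophila Schneider cells are the test system, with ROR gamma fused to Gal4 and luciferase under UAS control; luminescence is read after 20 hr of 700 uM copper sulfate induction at ambient temperature.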
ATXN2 expr inh: reduces ATXN2 reporter expression in HEK-293 cells | HEK-293 ATXN2-luciferase reporter, luminescence, 24 h | Potency, µM (doses to about 57 µM), hits mostly inhibitors | 360,000 compounds, 0.72% hits; further: nearly all actives have a fitted effect of over 55% in size
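ATXN2-luciferase reporter cells (luciferase flanked by upstream and downstream ATXN2 gene portions) were treated 24 h at 37 °C with compounds at up to 57 uM. SteadyGlo luminescence gave expression; GF-AFC fluorescence gave viability.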
VP16 counter: inhibits Gal4-VP16 luciferase reporter, ROR gamma counter-screen; Drosophila S2 Gal4-VP16 UAS-luciferase, luminescence, 20 h; Potency, µM (titrated, usually from 53.6 µM), actives largely listed as inhibitors; 310,000 compounds, 3.5% hits; AID 2546;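 further: Gal4-VP16 expression switched on by copper sulfate through the metallothionein promoter; nearly all actives have a fitted effect of over 50% in size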
TGFb CAGA inh: confirmation of TGF-b signaling inhibitors in HepG2 reporter cells; HepG2 CAGA-GFP TGF-b reporter, GFP fluorescence, 18 h; cells stimulated with TGF-beta, 500 pg/mL; 1,600 compounds, 63% hits; Potency, µM (doses to about 46.1 µM), hits mostly inhibitors; AID 720534; shares compounds with TGFb inhibitor; further: nearly all actives have a fitted effect of over 65% in size
HepG2 tox-2: counter-screen for TGF-b inhibitors: cytotoxicity in HepG2 cells | shares compounds with TGFb inhibitor | HepG2 CAGA-GFP viability, ATP luminescence, 18 h; cells stimulated with TGF-beta, 500 pg/mL | Potency, µM (titrated, usually from 46.1 µM), most hits filed as inhibitors | 1,600 compounds, 27% hits; further: nearly all actives have a fitted effect of over 70% in size
TGFb CCL64 inh: orthogonal confirmation of TGF-b inhibitors in CCL64 cells; CCL64 CAGA-GFP reporter, TGF-b stimulated, GFP fluorescence, 18 h; AID 720536; 1,600 compounds, 41% hits; Potency, µM (series often up to 46.1 µM), usual class: inhibitors; shares compounds with TGFb inhibitor; further: nearly all actives have a fitted effect of over 65% in size
TGFb COP inh: TGF-b inhibition validated with COP promoter | 1,600 compounds, 3% hits | HepG2 COP-GFP TGF-b reporter, GFP fluorescence, 18 h; cells stimulated by added recombinant TGF-beta | shares compounds with TGFb inhibitor | Potency, µM (titrated, usually from 46.1 µM), hits mostly inhibitors; further: nearly all actives have a fitted effect of over 70% in size
A number is an active result; . = inactive; ? = inconclusive; / = no result shown. Sampled rows, rich in hits. Any-hit rate of the full collection: about 6.1%. The call rests on the fitted dose curve; in most records, active means well fitted curve in the direction sought with a large enough effect; inconclusive means small, poorly fitted or top-dose-only effect, or another doubt; inactive means no such curve, though single readings can be large; an effect the other way counts as inactive or inconclusive.

SMILES | HepG2 tox-1 | S2 tox | TGFb inhibitor | RORg inh | ATXN2 expr inh | VP16 counter | TGFb CAGA inh | HepG2 tox-2 | TGFb CCL64 inh | TGFb COP inh
CCN(CC)C(=O)C1CN2CCc3cc(OC)c(OC)cc3C2CC1OC(C)=O (stereo not given) | / | . | / | / | . | / | / | / | / | /
CCCc1nnc(NC(=O)C(CC)OC(=O)c2cc(C)nc3ccccc23)s1 (stereo not given) | . | . | ? | . | . | . | ? | . | . | .
O=C1N[C@@H](c2ccccc2)COC(=O)[C@@H](Cc2ccc(F)cc2)CC/C=C/C[C@@H]1CC(=O)N(CCO)Cc1ccccc1 | . | 18µM | ? | / | ? | / | 15µM | . | ? | .
COc1ccc(C2=CC(=O)OC3(CCCCC3)O2)cc1 | . | . | . | . | . | . | / | / | / | /
N#Cc1c(NC(=O)c2ccc([N+](=O)[O-])o2)sc2c1CCC2 | . | ? | ? | ? | ? | ? | 11.6µM | 9.2µM | 14.6µM | .
CCn1c(=O)c(C(=O)Nc2ccc(C(C)=O)cc2)nc2ccccc21 | . | . | . | / | . | / | / | / | / | /
N#C/C(=N\Nc1ccc(Cl)cc1)C(=O)c1ccsc1 | . | ? | ? | ? | ? | ? | 8.2µM | 7.31µM | 20.6µM | .
COc1cc(CN2CCc3ccccc3C2)ccc1O | . | 18µM | 4.5µM | 5.6µM | / | 3.5µM | 7.3µM | 15µM | 2.9µM | .
COC(=O)CN1C(=O)C(O)(c2c(C)[nH]c3ccccc23)c2ccccc21 (stereo not given) | . | . | ? | / | . | / | / | / | / | /
CN(C(=O)C1CCCN(c2ncnc3c2nc2n3CCCCC2)C1)c1cccc(Cl)c1 (stereo not given) | . | . | ? | . | . | . | / | / | / | /
CC1CN(C(=O)CCc2cc(C(C)(C)C)c(O)c(C(C)(C)C)c2)CC(C)O1 (stereo not given) | . | . | . | . | . | . | / | / | / | /
CN(C)c1ccc(/C=N/NC(=O)c2ccc(NC(=O)c3ccccc3)cc2)cc1 | . | ? | . | . | ? | . | / | / | / | /
CC1CCN(c2ccccc2NC(=S)NC(=O)c2ccco2)CC1 | . | . | ? | / | . | / | / | / | / | /
COc1ccc(CNc2nc3c(-c4cccc(C)c4)nnn3c3ccccc23)cc1 | . | . | . | / | . | / | / | / | / | /
CCCC(=O)N(Cc1cc(=O)[nH]c2ccccc12)c1ccc(C)cc1C | . | . | . | . | / | . | / | / | / | /
O=C(c1cccc(Cl)c1)N1CCCC(Cn2cc(C(=O)N3CCCC3)nn2)C1 (stereo not given) | / | . | / | / | / | / | / | / | / | /
CCOC(=O)c1c(C)oc2c1c1c(c3ccccc32)OCN(CCCC(=O)O)C1 | . | . | ? | . | . | . | / | / | / | /
Cc1cc(C)nc(S/C=C/C(=O)c2ccccc2F)n1 | . | . | 3.55µM | 7.94µM | . | 10µM | 1.84µM | 20.6µM | 6.51µM | ?
OCCCn1c(CCCNc2nc(-c3cccc(Br)c3)cs2)nc2cc(Cl)c(N3CCCCC3)cc21 | . | ? | 10µM | . | . | . | 13µM | . | ? | .
COc1c(Cl)cc2c([nH]c3cnccc32)c1NC(=O)c1cccnc1C | / | / | / | / | . | / | / | / | / | /
Cc1nn(-c2ccccc2)c(Cl)c1C(=O)NC1CCCCC1 | . | ? | . | . | . | . | / | / | / | /

From PubChem
